Compounds with a hit are over-represented: about 2.3% of the library has one in this group of screens.
FUS suppressor: FUS proteinopathy suppression in yeast; Potency, µM (series often up to 76.6 µM), hits mostly activators; 390,000 tested, 0.24% active; AID 1347120; S. cerevisiae FUS-expressing, growth rescue, OD600, 24 h; also: nearly all actives have a fitted effect of over 55% in size
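Steps: raffinose overnight preculture; dilution to OD 0.005 in 2% galactose minimal medium; compound addition (concentration series); 24hr at 30C, 99% humidity; absorbance read at 600 nm.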
TRPV1 ag: agonists of human vanilloid receptor 1 (TRPV1) | TRPV1-expressing cells, Fluo-8 calcium influx, agonist mode | 320,000 tested, 0.19% active | AID 540275 | activation, % at 8.33 µM | Q8NER1; in the data active = activation above about 80%; inconclusive = between about 30% and that limit
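Fluo-8 calcium influx in TRPV1-expressing cells, kinetic read (ex 480/em 520 nm). Compound added and read 3 min for agonist activity, followed by capsaicin at EC20 final and 2 min further read for enhancement.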
TRPV1 potentiator: human TRPV1 potentiation; Q8NER1; TRPV1-expressing cells, Fluo-8 calcium influx, capsaicin EC20 potentiation; potentiation, % at 8.33 µM; 320,000 tested, 0.02% active; in the data active = potentiation above about 80%; inconclusive = between about 30% and that limit
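Cells expressing TRPV1 were dye-loaded with Fluo-8 and read kinetically: 10 s baseline, 3 min after compound (agonist portion), then 2 min after EC20 capsaicin (allosteric enhancer portion). Calcium-bound dye fluorescence at 480/520 nm.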
Giardia kill: kills Giardia lamblia; 340,000 tested, 0.15% active; activity change, % at 7.66 µM, hits read low; Giardia lamblia trophozoite viability; in the data active = activity change below about -80%; inconclusive = between about -30% and that limit;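 also: parasites exposed to compound for two days anaerobically before the ATP read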
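Viability, read as ATP luminescence: trophozoites at 100 cells/well, compound added, 48 hrs anaerobic at 37 deg C, then 15-30 min room-temperature development before reading.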
ELG1 repair inh: ELG1-dependent DNA repair inhibition; HEK293T ELG1-luciferase reporter, luminescence, 16 h; DNA damage induced by 5-fluorouridine; Potency, µM (top dose mostly 46.1 µM), hits mostly inhibitors; 330,000 tested, 2.3% active; also: nearly all actives have a fitted effect of over 55% in size
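In this reporter screen, reduction of luminescence relative to DMSO vehicle indicated activity. Compounds and 5-fluorouridine were added together to 2,000 cells per well, incubated for 16 hr at 37 °C, then developed with ONE-Glo.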
A number is an active result; n = inactive; u = inconclusive; x = no result shown. Unless noted, calls follow the shape of the dose curve; as a rule, active = well fitted curve in the direction sought with a large enough effect; inconclusive = small, poorly fitted or top-dose-only effect, or another doubt; inactive = no such curve, though single readings can be large; an effect the other way counts as inactive or inconclusive.

SMILES | FUS suppressor | TRPV1 ag | TRPV1 potentiator | Giardia kill | ELG1 repair inh
Cc1ccc(C(=O)c2cn(CC(=O)Nc3ccc4c(c3)OCCO4)c3nc(C)ccc3c2=O)cc1 | n | x | x | x | x
CCCCN(CC)CCNC(=O)C1CCCN(c2ncnc3onc(C)c23)C1 (configuration not stated) | n | x | x | x | x
Cc1nc2oc3c(NCc4ccccc4)ncnc3c2c2c1COC(C)(C)C2 | n | n | n | n | 7.3µM
Cc1onc(-c2ccccc2Cl)c1C(=O)OCC(=O)Nc1cccc(S(=O)(=O)N(C)C)c1 | n | n | n | n | 16.4µM
COC(=O)[C@]12C[C@H](CC(=O)NCCCN3CCCC3=O)C(=O)N(Cc3ccco3)C1=C[C@H](COCc1ccccc1)O[C@@H]2C | n | x | x | x | x
CCOc1ccc(CC(=O)Nc2c(C(=O)c3ccccc3)oc3ccc(Cl)cc23)cc1OCC | n | x | x | x | x
Cc1noc(C)c1S(=O)(=O)N1CCC(C(=O)N2CCC(C)CC2)CC1 | n | n | n | n | n
O=C(CSc1nnc(-c2cccnc2)s1)Nc1ccnc2ccccc12 | x | n | n | n | 12µM
CCOC(=O)C1CCN(C(=O)c2sc3ncnc(N4CCC(C)CC4)c3c2C)CC1 | n | n | n | n | 23µM
Cc1ccc(C)c(N2CCN(C(=O)CCc3nc(-c4ccccc4)no3)CC2)c1 | n | x | x | n | n
Cc1ccc(S(=O)(=O)N2CN(Cc3ccco3)c3nc4ccccc4nc32)cc1 | n | n | n | n | n
O=C(N/N=C/c1ccc([N+](=O)[O-])s1)c1ccccc1 | u | n | n | -89.8 | u
COc1ccc(S(=O)(=O)Nc2cccc3c2O[C@H](CN(C)Cc2ccc(-c4ccccc4)cc2)[C@@H](C)CN([C@H](C)CO)C3=O)cc1 | 25µM | x | x | n | n
COc1ccc2c(c1)c1c(c(=O)n(-c3ccc(OC)c(OC)c3)c(=O)n1Cc1ccc(F)cc1)n2C | n | x | x | x | x
CCc1nc(Nc2cccc(F)c2)c2oc3ccccc3c2n1 | n | u | n | n | n
O=C(C[C@@H]1C/C=C\C[C@H](NC(=O)OCC2c3ccccc3-c3ccccc32)C(=O)OC[C@H]2CCCN2C1=O)N[C@@H](CO)Cc1ccccc1 | n | x | x | n | 14.6µM
Cc1c(C(=O)N2CCN(c3ccccc3)CC2)sc2ncnc(N3CCC(C)CC3)c12 | x | n | n | x | n
CCOC(=O)c1c(C)[nH]c(C(=O)CN(C)CC(=O)Nc2ccccc2Cl)c1C | n | n | n | n | u
O=C(Nc1nnc(C2CCCCC2)s1)C1CCN(C(=O)c2ccco2)CC1 | x | x | x | n | x
COc1cc(S(=O)(=O)N2CCOCC2)ccc1NC(=O)COC(=O)c1cc(OC)c(OC)c(OC)c1 | x | x | x | n | u
O=C(CSc1nc2c(c(=O)[nH]1)CN(Cc1ccc3c(c1)OCO3)CC2)Nc1ccccc1Cl | n | x | x | x | x
CCCC[n+]1ccn(C2=C([O-])c3ccccc3C(=O)/C2=N\S(=O)(=O)c2ccccc2)c1 | n | n | n | n | u
CCCCn1ccnc1C(=O)c1cc(S(=O)(=O)N2CCOCC2)ccc1C | n | n | n | n | 6.51µM
CCOc1ccc(NC(=O)C(NS(=O)(=O)c2ccc3c(c2)CCN3C(C)=O)C(C)C)cc1 (configuration not stated) | n | x | x | x | x
CC(=O)N1c2ccc(S(=O)(=O)N3CCC(C(=O)NCc4ccc(Cl)cc4)CC3)cc2CC1C (configuration not stated) | u | n | n | n | 10µM
SMILES | FUS suppressor | TRPV1 ag | TRPV1 potentiator | Giardia kill | ELG1 repair inh
O=C(COC(=O)c1cc(S(=O)(=O)N2CCCCC2)ccc1N1CCOCC1)c1ccc(F)cc1 | n | n | n | n | 10.3µM
COc1ccc(CCNc2nc(-c3ccncc3)cs2)cc1OC | n | n | n | n | u
c1cncc(CNc2ncnc3sccc23)c1 | n | n | n | n | 20.6µM
COc1ccc(CC(=O)Nc2nc(-c3ccncc3)cs2)cc1 | n | n | n | n | 18.3µM
COc1cccc(CNC(=S)Nc2cccc(Cl)c2C)c1 | n | 87 | n | n | n
Cc1c(C(=O)N(C)CCC#N)oc2ccc(S(=O)(=O)N3CC(C)CC(C)C3)cc12 (configuration not stated) | n | n | n | n | 7.3µM
Cc1nc(NCc2ccc(S(N)(=O)=O)cc2)c2c(C)c(C)sc2n1 | n | n | n | n | n
COc1cc2c(cc1OC)C1(Nc3c-2c(C)nn3-c2ccccc2)C(=O)Nc2ccccc21 (configuration not stated) | u | n | n | n | u
O=C(NC1CCCCN(Cc2cccc(Cl)c2)C1=O)c1ccc(F)c(F)c1 (configuration not stated) | n | x | x | x | x
Cc1ccc(Cn2cc(CCC(=O)NC3CCCCC3)c3ccccc32)cc1 | n | x | x | x | x
Cc1ccc(NC(=O)c2cnc(N3CCN(c4ccccn4)CC3)c3ccccc23)c(Br)c1 | n | u | n | n | u
C=CCc1ccccc1OCc1nc2ccccc2n1CC | n | x | x | x | x
O=C(NCc1ccc(Cl)cc1)c1cc2ccccc2oc1=O | n | n | n | n | u
O=[N+]([O-])c1ccc(O)c(/C=N/NC(=S)Nc2ccc(Cl)cc2Cl)c1 | n | n | n | n | 2.9µM
NC(=O)C1CCN(C(=O)COc2ccc3c(c2)oc(=O)c2ccccc23)CC1 | n | n | n | n | n
CC(=O)N1c2ccc(S(=O)(=O)N3CCC(C(=O)N4CCN(c5ccccc5F)CC4)CC3)cc2CC1C (configuration not stated) | n | n | n | n | 21µM
CC(C)(C)C(=O)CSc1ncnc2c1cnn2Cc1ccccc1 | n | 90 | n | n | u
CC(C)(C)OC(=O)NCCCCCNC(=O)c1[nH]cnc1C(=O)Nc1ccc(Cl)cc1 | u | n | n | n | 21µM
COc1cccc(NC(=O)COC(=O)c2cc(S(=O)(=O)N3CCOCC3)ccc2C)c1 | n | n | n | n | 16µM
CCOc1ccccc1NC(=O)c1nnn(CC(=O)Nc2ccccc2CC)c1N | n | x | x | x | x
Clc1ccc2ccc3cccnc3c2n1 | n | n | u | n | n
CCC(=O)N1CCc2cc(Br)cc(S(=O)(=O)N3CCCC(C(=O)NC(C)(C)C)C3)c21 (configuration not stated) | n | n | n | n | n
Cc1cccc(N(C)C(=O)CN(C)S(=O)(=O)c2ccc3[nH]c4c(c3c2)CCCC4)c1 | 32µM | x | x | x | x
Cc1c(C(C)NC(=O)c2cc(COc3cccc4cnccc34)on2)cnn1C (configuration not stated) | n | n | n | n | 3.7µM
COc1ccc(NC(=O)c2cccc3c2C(=O)c2ccc(-c4ccc(F)cc4OCc4ccccc4)cc2S3(=O)=O)cc1 | n | x | x | n | n
